From PubChem
SARS PLP yeast – blocks SARS-CoV papain-like protease in a yeast assay; S. cerevisiae expressing SARS-CoV PLpro, growth rescue; Potency, µM (highest dose often 32.9 µM), inactives show top-dose activity, positive = growth rescue, hits mostly activators; hit rate 0.19% among 330,000; AID 485353; calls by dose curve; also: 0% is about no effect; nearly all actives have a fitted effect of over 55% in size
Pf growth 48h – inhibits P. falciparum growth in the first generation, 48 h. P. falciparum luciferase growth in erythrocytes, 48 h. hit rate 5.9% among 310,000. Potency, µM (doses to about 28.7 µM), without a hit: top-dose activity change, negative = inhibition, usual class: inhibitors. AID 504832; also: % is scaled to controls: 0 for no effect and ±100 for the full control effect
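Luminescence readout; reporter = integrated firefly luciferase in P. falciparum. RBC culture at 2% hematocrit, 0.1% parasitemia final, 37 C/5% CO2; decreased signal taken as growth inhibition.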
Pf growth 96h – inhibits malaria parasite growth, 96 h. Potency, µM (titrated, usually from 28.7 µM), for the others: at the top dose activity change, negative = inhibition, usual class: inhibitors. hit rate 6.9% among 320,000. P. falciparum luciferase reporter growth, 96 h. AID 504834; also: % is scaled to controls: 0 for no effect and ±100 for the full control effect
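Cell-based qHTS: luciferase-tagged P. falciparum in erythrocytes (2% hematocrit, 0.05% parasitemia final) incubated with compounds for 96 hours, 37 C, 5% CO2; luciferase detection reagent then added and luminescence measured.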
NS1 inh – influenza NS1 inhibition; Potency, µM (highest dose often 46.1 µM), inactives show top-dose activity, positive = more growth; hit rate 0.4% among 270,000; calls by dose curve; also: actives are rising curves; nearly all actives have a fitted effect of over 50% in size
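Recovery from NS1-induced slow growth read by OD600 in budding yeast switched to galactose assay medium (pH 6.0, -URA) at 1:100 dilution. Compound 23 nl per well; the matching strain lacking NS1 serves as control.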
AMA1 RON2 block – AMA1-RON2 (P. falciparum) interaction inhibition. Potency, µM (top dose mostly 58.2 µM), without a hit: at the highest dose activity change, negative = inhibition, most hits filed as inhibitors. AlphaScreen AMA1-biotinylated RON2 peptide binding. AID 720542. hit rate 0.2% among 360,000;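 also: 0% = vehicle wells and -100% = peptide control; nearly all actives have a fitted effect of over 45% in size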
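AMA1 (3D7) with his tag at 25 nM final met compounds first, then biotinylated RON2 peptide at 25 nM; detection used donor plus acceptor beads, 10 µg/mL apiece, read by AlphaScreen after 30 min at room temperature.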
HCV inh – HCV inhibition | hit rate 3.4% among 340,000 | Huh7.5.1 HCVcc-Cre infection, luciferase reporter, 44 h | Potency, µM (doses to about 41.8 µM), for inactives: top-dose activity change, negative = inhibition, most hits filed as inhibitors | AID 651820; also: % is scaled to controls: 0 for no effect and ±100 for the full control effect
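Antiviral activity was scored by luciferase reporter output from cells infected with HCVcc-Cre (~0.5 moi) in presence of compound, 44 h infection period, cells seeded 1,000/well 4 h prior.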
Starred values were filed as active, the others as inactive; ? = inconclusive; / = not tested or not shown; ! = not confirmed by another sample; [ ] = another dose, or the depositor's remark. Hits are enriched below; roughly 12% of the tested compounds scored in any of these assays. Unless noted, calls follow the shape of the dose curve; as a rule, active = well fitted curve in the direction sought with a large enough effect; inconclusive = small, poorly fitted or top-dose-only effect, or another doubt; inactive = no such curve, though single readings can be large; an effect the other way counts as inactive or inconclusive. Potency is read from the fitted curve at half-maximal effect.

SMILES	SARS PLP yeast	Pf growth 48h	Pf growth 96h	NS1 inh	AMA1 RON2 block	HCV inh
C[C@H](CO)N1C[C@H](C)[C@@H](CN(C)Cc2ccc(-c3ccccc3)cc2)Oc2c(NC(=O)c3ccncc3)cccc2C1=O	-2.2%	/	/	/	-22.7%	10µM*
Nc1ccc(CSc2ccc(Cl)cc2)cc1	-13.5%	67.9%	58.4%	/	8.3%	-2.4%
COc1cc(C(=S)N2CCOCC2)cc(OC)c1OC(=O)c1ccccc1[N+](=O)[O-]	?	11.2%	-8.8%	13.1%	?	15.8µM*
CCNc1nc(NC(C)C)nc(NC(C)(C)C)n1	-0.7%	3.29µM*	?	-44.6%	-4.8%	?
CN(C)C(=O)O/N=C(\N)COc1ccc(C(C)(C)C)cc1	-7.3%	6.57µM*	11.7µM*	-81.6%	11.2%	?
CC(=O)N1CCOc2ccc(S(=O)(=O)N3CCC(C(=O)Nc4ccc(C)cc4)CC3)cc21	-3.5%	?	-0.1%	7.1%	-3.8%	-7.9%
O=C(Nc1ccccc1Br)c1ccccc1-c1ccccc1	14.8%	2.1%	7.38µM*	-27.3%	-0.6%	?
OCCC1CN(Cc2cccc3c2OCO3)CCN1C1CCCC1 (configuration not stated)	0.0%	32.0%	?	1.2%	14.2%	-7.3%
COC(=O)c1ccc(/C=N/OCC(=O)NCc2ccc(F)cc2)cc1	-9.8%	-2.1%	-3.1%	/	5.9%	?
COc1ccc([N+](=O)[O-])cc1NC(=O)C(C)Sc1nc(-c2ccccc2)cs1 (configuration not stated)	-17.0%	?	?	?	-21.5%	12.6µM*
CCn1nc(-c2ccccc2)nc2c(=O)n(C)c(=O)nc1-2	-97.5%	82.4%	-15.7%	-67.5%	-0.8%	2.82µM*
COc1ccccc1/C=C/C(=O)N1CCN(S(=O)(=O)c2cc(C)ccc2C)CC1	2.7%	14.7µM*	?	/	0.3%	?
CCOC(=O)C1C(=O)CC(C)(O)C(C(=O)OCC)C1c1ccc(OCC)cc1 (configuration not stated)	7.7%	-10.9%	37.2%	-2.9%	-0.5%	2.3%
Oc1[nH]c2ccc(Br)cc2c1N=NC(=S)NCC1CCCO1 (configuration not stated)	0.5%	5.86µM*	?	2.0%	51.7%	11.2µM*
CN1CCN(c2ccc(S(=O)(=O)N3CCCCC3)cc2NC(=O)COc2ccc(F)cc2)CC1	4.4%	?	?	/	-1.5%	?
C/C(=N\Nc1nc(Cl)c(Cl)cc1Cl)c1ccc(S(=O)(=O)NCc2ccco2)cc1	-19.5%	6.8%	-26.2%	-15.8%	42.4%	6.31µM*
O=C(c1cccc(F)c1)N1CCCC(C(=O)N2CCCCC2)C1 (configuration not stated)	5.3%	-24.3%	?	11.4%	-3.1%	-10.7%
O=C(Oc1c(CN2CCOCC2)cc(Cl)c2cccnc12)c1ccc(F)cc1	-7.1%	4.65µM*	7.3%	-2.5%	-88.4%	10µM*
CCOc1ccc(CCNC(=O)COC(=O)/C=C/c2cccc(OC)c2)cc1OCC	-6.1%	-3.7%	?	/	-16.5%	-29.4%
CN(Cc1ccccc1)CC(O)COc1ccc(CNCc2nccn2C)cc1 (configuration not stated)	0.2%	?	6.2%	5.7%	40.5%	?
CCOc1ccccc1C(=O)NCC(=O)N(C)Cc1ccccc1C	1.0%	10.4µM*	13.1µM*	-13.9%	0.0%	4.6%
O=C1NC[C@H](Cc2ccccc2)N(C[C@H]2CCCN2C[C@H](Cc2ccccc2)N2C[C@H](Cc3ccccc3)N(CC3CCCCC3)C(=O)C2=O)C1=O	/	/	/	/	-5.3%	8.91µM*
CCOc1ccc(Cl)cc1C1=CC(=O)C[C@H](c2ccc(OC)cc2)C1	2.2%	?	?	/	-0.8%	8.91µM*
Cc1noc(C)c1COC(=O)c1cc2c(C)nn(-c3ccc(F)cc3)c2s1	1.2%	0.3%	11.6%	-1.2%	8.2%	-2.6%
Cc1cc(C)n(-c2ccc(C(=O)Nc3ccc(N4CCOCC4)cc3)cc2)n1	1.5%	/	0.0%	7.2%	-1.1%	9.2%
SMILES	SARS PLP yeast	Pf growth 48h	Pf growth 96h	NS1 inh	AMA1 RON2 block	HCV inh
Cc1ccc(C(c2nnnn2C2CCCC2)N2CCc3ccccc32)cc1 (configuration not stated)	-31.0%	?	25.6%	6.0%	-13.9%	?
O=C(Nc1nc(-c2ccccn2)cs1)c1cc2ccccc2o1	-30.3%	?	?	/	-72.5%	?
O=C(Nc1ccc2oc(-c3ccncc3)nc2c1)c1ccc2c(c1)OCCO2	-5.2%	?	9.28µM*	3.8%	-6.3%	12.5%
NC(N)=Nc1nc(CSCC/C(N)=N/S(N)(=O)=O)cs1	-8.1%	-0.9%	4.26µM*!	-7.8%	69.9%	-15.3%[8.37 µM]
O=C(Nc1nc2ccc(F)cc2s1)C1CCN(S(=O)(=O)c2cc([N+](=O)[O-])ccc2Cl)CC1	0.3%	?	?	29.8%	-11.2%	31.6µM*
COc1ccc2cc([C@@H](C)C(=O)O)ccc2c1	/	-6.7%	0.7%	/	0.0%	31.9%
COc1cc(C2=NOC(C(=O)N3CCCc4ccccc43)C2)cc(OC)c1OC (configuration not stated)	-5.4%	-17.6%	11.8%	-6.4%	0.7%	2µM*
O=C(CCc1nnc2n(Cc3ccc(F)cc3)c(=O)c3ccccc3n12)N1CCN(c2ccccn2)CC1	0.3%	?	-21.6%	7.8%	10.4%	14.1µM*
Cc1c(C(=O)N(C)C(C)c2ccccn2)oc2c(F)cccc12 (configuration not stated)	1.0%	-0.3%	11.2%	-18.2%	-3.2%	16.5%
Cc1ccc(NC(=O)c2ccncc2)cc1S(=O)(=O)N(C)C	0.5%	18.3%	11.9%	2.6%	-1.8%	0.1%
COc1cccc(NS(=O)(=O)NC(=O)c2c[nH]c3ccccc23)c1	1.6%	11.7µM*	71.6%	?	-9.3%	-1.3%
CCOc1ccc(OCC)c(NC(=O)C2CCN(S(=O)(=O)c3cccc4nonc34)CC2)c1	4.7%	/	13.1µM*	-21.2%	27.2%	20.1%
CS(=O)(=O)N1CCC(C(=O)NCc2ccc(Cl)cc2)CC1	2.5%	2.33µM*	38.8%	-2.9%	-10.4%	14.8%
